The text below walks through data of the supplement of paper PMC7530171.

Test [1] concerns THP-1. Nature of the test: THP-1 cell loss relative to DMSO control; higher = more host cell loss (toxicity); extreme values may be limits of the assay. Particulars: 10 µM; 4 days; infection: M. tuberculosis H37Rv. As for the experimental part:
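OICR kinase inhibitor library screened in duplicate at 10 uM against M. tuberculosis-infected THP-1 macrophages, 4 days at 37 C. THP-1 cell loss (cytotoxicity or loss of adherence) was quantified from Hoechst-stained nuclei counts by high-content imaging and normalised to the 1% DMSO control; 100 = complete loss of host cells.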

Test [2] has as its system THP-1 macrophages infected with Mycobacterium tuberculosis H37Rv. As to the kind of experiment: intracellular M.tb growth inhibition relative to DMSO (0) and 4 uM bedaquiline (100); higher = stronger inhibition of intracellular bacterial growth. Particulars: 10 µM; 4 days. As for the experimental part:
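OICR kinase inhibitor library screened in duplicate at 10 uM against THP-1 macrophages (PMA-differentiated) infected with M. tuberculosis H37Rv-pTEC27 (tdTomato RFP), 4 days at 37 C. Rows with complete host cell loss (placeholder inhibition 0, cell loss 100) were removed.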

Each structure is given as a SMILES string. Where “and” joins values, the source holds several entries; their conditions need not be identical. Equal entries are not always repeated. Structures can show the parent of a compound that is named as a salt. ± gives the standard deviation.

Molecule `CC1(C)CNc2cc(NC(=O)c3cccnc3NCc3ccncc3)ccc21` [Motesanib diphosphate salt] returned a THP-1 cell loss in test [1] of 4.91 ± 6.9%. Moreover, in test [2], the “intracellular M.tb growth inhibition” value is 44.9 ± 27%.
Consider `Nc1ncnc2n[nH]c(Nc3ccc(F)cc3)c12`, for which the THP-1 cell loss in test [1] was 24% and 11%. In test [2], the “intracellular M.tb growth inhibition” value is -2.38% and 4.47%.
`Cc1cc(C)c(/C=C2\C(=O)Nc3ccccc32)[nH]1` displayed a THP-1 cell loss in test [1] of 34.2 ± 39%. Moreover, the “intracellular M.tb growth inhibition” value in test [2] was 8.19 ± 12%.
For `c1ccc(-c2[nH]ncc2-c2ccnc3ccccc23)nc1`, the THP-1 cell loss in test [1] is 0%. For the same molecule, the “intracellular M.tb growth inhibition” value in test [2] was 2.68 ± 17%.
For the molecule `NC(=O)c1ccc2nc(-c3ccc(Oc4ccc(Cl)cc4)cc3)[nH]c2c1` [Chk2 Inhibitor II], in test [1], the THP-1 cell loss turned out to be 48.8 ± 4.4%. Besides, in test [2], the “intracellular M.tb growth inhibition” value was determined as 38.6 ± 14%.
Taken in the same sequence, the figures for `COc1ccc(CNC(=O)Nc2ncc([N+](=O)[O-])s2)cc1` were 80.8 ± 27% and 20.1 ± 28%.
In the case of `Oc1ccc(-c2nc(-c3ccc(F)cc3)c(-c3ccncc3)[nH]2)cc1`, the THP-1 cell loss in test [1] worked out at 8.45 ± 0.56%. For the same molecule, the “intracellular M.tb growth inhibition” value in test [2] is 8.19 ± 7.9%.
Taken in the same sequence, the figures for `CN1CCN(CCOc2cc(OC3CCOCC3)c3c(Nc4c(Cl)ccc5c4OCO5)ncnc3c2)CC1` were 20.5 ± 7% and 44.4 ± 16%.
Taken in the same sequence, the figures for `C[C@@H](N)[C@H]1CC[C@H](C(=O)Nc2ccncc2)CC1` were 15.7 ± 22% and -59.3 ± 110%.
Taken in the same sequence, the figures for `Cn1cnc2c(F)c(Nc3ccc(Br)cc3Cl)c(C(=O)NOCCO)cc21` were 82.3 ± 9.6% and 6.79 ± 5.7%.
As to `CCOc1cc(/C=C(\C#N)C(N)=O)cc(CSc2ccccc2)c1O`, the THP-1 cell loss in test [1] came out at 10.3 ± 14%. In addition, the “intracellular M.tb growth inhibition” value in test [2] was -116 ± 140%.
Taken in the same sequence, the figures for `CC(C)c1cc(/C=C(\C#N)C(=O)NCCCc2ccccc2)cc(C(C)C)c1O` [Tyrphostin SU 1498] were 30.1 ± 12% and 50.29 ± 0.083%.
Taken in the same sequence, the figures for `O=c1[nH]ccc2c(S(=O)(=O)N3CCCNCC3)cccc12` [HA 1100 hydrochloride] were 0% and -142 ± 180%.
Taken in the same sequence, the figures for `COc1ccc(S(=O)(=O)N(C(C)=O)c2ccccc2/C=C/c2cc[n+]([O-])cc2)cc1` were 51.3 ± 4.4% and -316 ± 310%.
In test [1], `CC(C)CCN1c2nc(Nc3cc(F)c(O)c(F)c3)ncc2N(C)C(=O)C1C` (stereo not given) had a THP-1 cell loss of 56.5 ± 6.2%. Further, in test [2], the “intracellular M.tb growth inhibition” value was -228 ± 190%.
In the case of `CNC(=O)c1ccccc1Sc1ccc2c(/C=C/c3ccccn3)n[nH]c2c1` [Axitinib], the THP-1 cell loss in test [1] was 14.9 ± 11%. Moreover, the “intracellular M.tb growth inhibition” value in test [2] came out at 33.9 ± 1.6%.
In turn, `CS(=O)(=O)N1CCN(Cc2cc3nc(-c4cccc5[nH]ncc45)nc(N4CCOCC4)c3s2)CC1` [GDC-0941 bismesylate] came in with a THP-1 cell loss in test [1] of 38 ± 2.2%. The “intracellular M.tb growth inhibition” value in test [2] is 56 ± 26%.
`O=C(Nc1cc(Cl)cc2c1[nH]c1cnccc12)c1cccnc1` [PS1145 dihydrochloride] had a THP-1 cell loss in test [1] of 48.1 ± 24%. Besides, the “intracellular M.tb growth inhibition” value in test [2] was -10.6 ± 33%.
In test [1], `COc1cc2ncc(-c3ccccc3)nc2cc1OC` [Tyrphostin AG-1296] gave a THP-1 cell loss of 0%. In addition, the “intracellular M.tb growth inhibition” value in test [2] was 1.21 ± 2%.
On to `Cc1c(NC(=O)OC[C@@H]2COCCN2)cn2ncnc(Nc3ccc4c(cnn4Cc4cccc(F)c4)c3)c12`, for which the THP-1 cell loss in test [1] stood at 16.7 ± 9.5%. For the same molecule, the “intracellular M.tb growth inhibition” value in test [2] was 48.3 ± 10%.
Taken in the same sequence, the figures for `FC(F)c1nc2ccccc2n1-c1nc(N2CCOCC2)nc(N2CCOCC2)n1` were 35.9 ± 1.9% and -26.3 ± 5.5%.
For `Cc1[nH]c(/C=C2\C(=O)Nc3ccccc32)c(C)c1CCC(=O)O`, the THP-1 cell loss in test [1] stood at 5 ± 7.1%. Further, the “intracellular M.tb growth inhibition” value in test [2] was 6.44 ± 30%.
Taken in the same sequence, the figures for `C=CC[C@@H]1/C=C(\C)C[C@H](C)C[C@H](OC)[C@H]2O[C@@](O)(C(=O)C(=O)N3CCCC[C@H]3C(=O)O[C@H](/C(C)=C/[C@@H]3CC[C@@H](O)[C@H](OC)C3)[C@H](C)[C@@H](O)CC1=O)[C@H](C)C[C@@H]2OC` were 0% and 42 ± 7.7%.
Taken in the same sequence, the figures for `C[C@@]1(C(=O)Nc2ccc(F)nc2)CCCN1c1nc(Nc2cc(C3CC3)n[nH]2)c2cccn2n1` were 43.7 ± 27% and -265 ± 70%.
In turn, `Cc1cc(Nc2cc(N3CCN(C)CC3)nc(/C=C/c3ccccc3)n2)n[nH]1` came in with a THP-1 cell loss in test [1] of 70.7 ± 19%. In test [2], the “intracellular M.tb growth inhibition” value was -329 ± 400%.
Taken in the same sequence, the figures for `COc1cc2ncnc(Nc3cccc(Br)c3)c2cc1OC` were 72.7 ± 4% and -64 ± 39%.
`CNc1cc2c(Nc3cccc(Br)c3)ncnc2cn1` displayed a THP-1 cell loss in test [1] of 78.2 ± 5.8%. Besides, in test [2], the “intracellular M.tb growth inhibition” value amounted to 30.2 ± 36%.
Taken in the same sequence, the figures for `CC(C)c1cnn2c(NCc3ccccc3)cc(NCCCCCCN)nc12` [BS-181 hydrochloride] were 90.8 ± 13% and 3.6 ± 5.1%.
For `Cn1c(=O)n(-c2ccc(C(C)(C)C#N)cc2)c2c3cc(-c4cnc5ccccc5c4)ccc3ncc21`, the THP-1 cell loss in test [1] was 36.6 ± 7.3%. In addition, the “intracellular M.tb growth inhibition” value in test [2] was 26.6 ± 26%.
Consider `CN(C)S(=O)(=O)c1ccc2c(c1)/C(=C/c1cc3c([nH]1)CCCC3)C(=O)N2`, for which the THP-1 cell loss in test [1] worked out at 7.5 ± 1.4%. Moreover, the “intracellular M.tb growth inhibition” value in test [2] was -51.7 ± 62%.
Taken in the same sequence, the figures for `O=[N+]([O-])c1ccc(-c2nc(-c3ccc(F)cc3)c(-c3ccncc3)[nH]2)cc1` were 17 ± 3.5% and 36.6 ± 3.6%.
`COc1cc(Oc2ccnc3cc(OC)c(OC)cc23)ccc1NC(=O)NC(C)c1nccs1` (racemic) yielded a THP-1 cell loss in test [1] of 10.7 ± 4.6%. Besides, the “intracellular M.tb growth inhibition” value in test [2] is -40.9 ± 140%.
As to `C=CCn1c(=O)c2cnc(Nc3ccc(N4CCN(C)CC4)cc3)nc2n1-c1cccc(C(C)(C)O)n1`, the THP-1 cell loss in test [1] worked out at 37 ± 4.8%. Besides, in test [2], the “intracellular M.tb growth inhibition” value is -188 ± 280%.
Taken in the same sequence, the figures for `O=C1NCc2c1c1c3ccccc3[nH]c1c1[nH]c3ccccc3c21` were 35.8 ± 3.5% and 37.2 ± 30%.
Taken in the same sequence, the figures for `COc1cc(Nc2ncc3c(n2)-c2ccc(Cl)cc2C(c2c(F)cccc2OC)=NC3)ccc1C(=O)O` were 8.63 ± 10% and -73.6 ± 120%.
